From PubChem BioAssay (NCI)
About 83,000 compounds went through this panel and 20% of them were active in at least one assay; those are over-represented in the sample as a whole.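 The endpoint reported here, percent growth, reads 100 for growth as untreated, 0 for no net growth and -100 for all cells dead.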 Values without a mark were called inactive. Active and inactive are the calls of the source. The calls were made as follows: active = growth percent below 10; inactive = the rest.

Experiments:
Experiment in all cases: NCI-60 one-dose screen, 48 h (100 = growth as untreated, 0 = no growth, -100 = all killed)
Conditions in all cases: 10 µM unless noted
NCI-H23 lung = test system: NCI-H23 lung
NCI-H226 lung = test system: NCI-H226 lung
NCI-H322M lung = test system: NCI-H322M lung
HOP-62 NSCLC = test system: HOP-62 NSCLC
NCI-H460 lung = test system: NCI-H460 lung
HOP-92 NSCLC = test system: HOP-92 NSCLC
NCI-H522 lung = test system: NCI-H522 lung
A549/ATCC NSCLC = test system: A549/ATCC NSCLC
786-0 renal = test system: 786-0 renal
COLO 205 colon = test system: COLO 205 colon
DU-145 prostate = test system: DU-145 prostate
MALME-3M melanoma = test system: MALME-3M melanoma
MDA-MB-231 breast = test system: MDA-MB-231 breast
RXF 393 renal = test system: RXF 393 renal
SF-268 CNS = test system: SF-268 CNS
SF-295 CNS = test system: SF-295 CNS
SF-539 CNS = test system: SF-539 CNS
UACC-257 melanoma = test system: UACC-257 melanoma
M14 melanoma = test system: M14 melanoma
K-562 leukemia = test system: K-562 leukemia

| SMILES | growth (NCI-H23 lung) | growth (NCI-H226 lung) | growth (NCI-H322M lung) [%] | growth (HOP-62 NSCLC) | growth (NCI-H460 lung) | growth (HOP-92 NSCLC) [%] | growth (NCI-H522 lung) | growth (A549/ATCC NSCLC) | growth (786-0 renal) | growth (COLO 205 colon) | growth (DU-145 prostate) | growth (MALME-3M melanoma) | growth (MDA-MB-231 breast) | growth (RXF 393 renal) | growth (SF-268 CNS) [%] | growth (SF-295 CNS) | growth (SF-539 CNS) | growth (UACC-257 melanoma) [%] | growth (M14 melanoma) | growth (K-562 leukemia) [%] |
| --- | --- | --- | --- | --- | --- | --- | --- | --- | --- | --- | --- | --- | --- | --- | --- | --- | --- | --- | --- | --- |
| C=CCn1c(-c2ccc(-c3nc4ccc(C)cc4[nH]3)cc2)n[nH]c1=S | 94.6% | 94.1% | 102 | 97.7% | 105% | 117 | 90.7% | 99.2% | 107% | 120% | 111% | 96.6% | 90.7% | 110% | 112 | 92.1% | 97% | 102 | 98% |  |
| O=c1[nH]nc(-c2ccccc2)c2sc3ncc(-c4ccc(Br)cc4)n3c12 | 61.6% | 43.8% | 72.3 | 48.8% | 33.8% | 65.3 | -1.56% (active) | 82.9% | 53% | 37.2% | 28.6% | 52.4% | 69.1% | 57.9% | 51 | 48.9% | 41.3% | 66 | 42.3% | 16.1 |
| Nc1nc(Nc2ccccc2SSc2ccccc2Nc2nc(N)nc(-c3ccc(C(F)(F)F)cc3)n2)nc(-c2ccc(C(F)(F)F)cc2)n1 | 31.5% | 55.3% | 88.6 | 47.8% | 40% | 90.7 | 80% | 5.2% (active) | 81.4% | 86.1% | 73.4% | 93% | 67.4% | 78.6% | 50.4 | 65.5% | 88.2% | 106 | 72.5% | 55 |
| COc1ccc(NC(N)=NCCCOc2ccc(F)cc2)cc1 | 64.4% | 91% | 88.1 | 74.2% | 101% | 80.8 | 85.5% | 73.1% | 89.1% | -0.958% (active) | 48.5% | 96.6% | 93.8% | 104% | 77.7 | 70.9% | 71.7% | 25.4 | 69.1% | 91.5 |
| O=C1Nc2cc(Cl)ccc2/C1=C\c1c(-c2ccc(F)cc2)nc2ccccn12 | -20.4% (active) | 7.11% (active) | 39.5 | 3.44% (active) | 0.0437% (active) | 69.8 | -51.5% (active) | 33.5% | 7.55% (active) | -33.1% (active) | -17.9% (active) | 41.4% | 50.3% | -23.8% (active) | 20 | -58.2% (active) | -26.4% (active) | 68.7 | -10.8% (active) |  |
| COc1ccc(C(=O)Cn2c(C(=O)c3ccccc3)nc3ccccc32)cc1 | 28.2% | 38.5% | 78.7 | 40.6% | 8.51% (active) | 54.7 | -28.1% (active) | 31.8% | 43.6% | 51% | 36.7% | 46.6% | 37.6% | 13.1% | 52.9 | 12.2% | 15.1% | 54.3 | 6.97% (active) |  |
| CCOc1ccc(Nc2nc(-c3ccc4c(c3)NC(=O)CO4)cs2)cc1 | 45.7% | 46.9% | 84.8 | 95.9% | 40.7% | 87.3 | 14.6% | 71.7% | 71.1% | 88.5% | 77.2% | 69.7% | 58% | 87.3% | 87.1 | 158% | 78.2% | 33 | 68.2% |  |
| C=C1C(=O)O[C@H]2[C@H]1CC/C(CNC(=O)CCc1ccc(OC)cc1)=C\CC[C@@]1(C)O[C@@H]21 | 85.3% | 89.9% | 91.4 | 83.6% | 90.4% | 19.8 | 20.2% | 81.7% | 34% | 15.1% | 24.2% | 69.2% | 65.8% | 44.6% | 79.5 | 91.9% | 31.1% | 53.1 | 42.5% | 19.4 |
| Cc1ccc(C(=O)/C(=C/c2ccc([N+](=O)[O-])cc2)SCc2ccc(Cl)cc2)cc1 | 61.8% | 76.3% | 75.5 | 100% | 74.6% | 92 | 63.1% | 67.9% | 52.1% | 82.7% | 86.9% | 83.3% | 83.8% | 95.4% | 69.8 | 83.3% | 112% | 83 | 74.6% |  |
| CC(C)(C)c1cc(C=O)cc(C(C)(C)C)c1O | 112% | 97.8% | 101 | 106% | 111% | 79.5 | 90.7% | 101% | 107% | 100% | 103% | 101% | 87.5% | 104% | 96.6 | 112% | 102% | 102 | 101% |  |
| Cc1c(C)c([N+](=O)[O-])c(C)c([N+](=O)[O-])c1C | 116% | 108% | 115 | 121% | 112% | 79.2 | 77.2% | 98.2% | 95.4% | 122% | 104% | 111% | 101% | 108% | 106 | 97.6% | 107% | 105 | 108% |  |
| COc1cc(/C=C\c2cc(/C=C\c3ccc(O)c(OC)c3)n(C(=O)COc3ccccc3)n2)ccc1O | 1.6% (active) | 9.96% (active) | 30.8 | 8.39% (active) | 7.6% (active) | 14.4 | -39.3% (active) | 8.68% (active) | 1.27% (active) | 79.3% | 9.09% (active) | 7.21% (active) | 11.3% | -44.5% (active) | 12 | 15.5% | -10.3% (active) | 30.5 | 6.75% (active) |  |
| OCc1cnccc1NCCCCOc1ccc(Oc2ccccc2)cc1 | 46.6% | 70.1% | 94.7 | 72.1% | 69.6% | 43 | 62.9% | 78.3% | 56.8% | -10.4% (active) | 80.2% | 58% | 62.6% | 66.1% | 80.9 | 51.5% | 67.3% | 54.5 | 53.6% |  |
| CCc1ccc(-c2cn3ccnc3c(-c3ccc4ncn(Cc5ccccc5)c4c3)n2)cc1 | 77% | 98.5% | 99.1 | 82.1% | 58% | 63.9 | 54.1% | 54.6% | 61.9% | 65.8% | 80.9% | 115% | 56.8% | 69.3% | 69.5 | 48.8% | 78.8% | 103 | 63.6% |  |
| COc1cc(C2C3=C(COC3=O)N(CCO)c3cc4c(cc32)CCC4)cc(OC)c1OC (stereo not drawn) | -26.2% (active) | 2.98% (active) | 39.8 | 7.11% (active) | -44.8% (active) | 78.2 | -26.7% (active) | 28.9% | -4.65% (active) | -98.8% (active) | -23.7% (active) | 54.9% | 1.31% (active) | 26.5% | 22 | -23.6% (active) | -29.8% (active) | 52.9 | -34% (active) |  |
| COc1ccc(C(=O)c2nc3ccccc3n2CC(=O)c2ccc(F)cc2)cc1 | 88.4% | 102% | 99.8 | 91.4% | 108% | 95.5 | 35.6% | 98.2% | 87.3% | 131% | 104% | 68.6% | 83% | 89.1% | 100 | 190% | 101% | 86 | 82.8% |  |
